# KKLEB cytotox – cytotoxicity in KKLEB CF airway cells, primary screen, cytotoxicity control for CF NF-kB inhibitor project, cell-based, uHTS, fluorescence assay plates; KKLEB CF airway cells viability, ATPlite luminescence, overnight; active compounds read low; cells stimulated with P. aeruginosa culture filtrate; activity change (cytotoxicity), % at 5 µM; 360,000 tested, 0.36% active; AID 602141, 2011;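 active means corrected activity change at or below -50% at 5 µM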
# HIF-2a inh – HIF-2a reporter inhibitors, primary screen, luminescence, 786-0 RCC cells; 786-0 RCC cells HIF-2a reporter, luciferase luminescence, overnight; inhibition, % at 18.8 µM; 360,000 tested, 0.72% active;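 active means inhibition of the luminescence signal of 40% or more relative to plate controls, in a single-dose primary screen at 18.75 µM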
# TWEAK Fn14 block – inhibitors of TWEAK-Fn14 signaling, primary screen, luciferase reporter cells, uHTS; TWEAK-stimulated Fn14 reporter cells, luciferase luminescence, 8 h; inhibition, % at 10 µM; 360,000 tested, 2% active; AID 1159606, 2016; in the data active means inhibition above about 50%
# CF NFkB block – inhibitors of PAF-induced NF-kB signaling, primary screen, cell-based, GFP fluorescence, uHTS; AID 588850, 2011; 360,000 tested, 0.86% active; inhibition, % at 5 µM; KKLEB NF-kB-GFP reporter, GFP fluorescence overnight;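 active means at least 50% inhibition at 5 µM, scaled per plate between neutral and stimulator controls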;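 further: PAF is a Pseudomonas aeruginosa culture filtrate used as stimulus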
# TROY NFkB inh – inhibitors of TROY-driven NF-kB signaling, primary screen, Q293 LMP1-TROYcd cells, NF-kB luciferase, uHTS. AID 1347056, 2019. inhibition, % at 10 µM. 360,000 tested, 0.98% active. Q293 LMP1-TROYcd NF-kB luciferase reporter, 4 h;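 active means compounds whose plate-normalised and pattern-corrected inhibition of the luciferase reporter signal at the single screening dose is 50% or more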
# Peg3 prom inh-1 – Peg3 promoter-driven luciferase inhibitors, primary screen, cell-based, HeLa, luciferase luminescence | inhibition, % at 20 µM | 360,000 tested, 1.7% active | HeLa PEG-Prom luciferase reporter, overnight | AID 588405, 2011;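 active means inhibition of at least 50% at 20 µM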
# Peg3 prom inh-2 – Peg3 promoter reporter inhibitors, retest, confirmation, cell-based, HeLa, luciferase reporter, single concentration; shares compounds with Peg3 prom inh-1; HeLa PEG-Prom luciferase reporter, luminescence, overnight; inhibition, % at 20 µM; 1,300 tested, 84% active; AID 602417, 2012;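 active means at 20 µM dose, 40% or more inhibition averaged across four replicates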
# Mdm2-MdmX confirm – retested Mdm2-MdmX interaction blockers, confirmation, cell-based, luminescence, single concentration, set 2 | shares compounds with HIF-2a inh | SaOS-2 split-luciferase Mdm2/MdmX complementation | inhibition, % at 8 µM | 740 tested, 99% active | AID 504601, 2011;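 active means mean inhibition of the luminescence signal across two replicates at or above 26 percent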
# HIF-2a conf – HIF-2a reporter inhibitor retest, confirmation, luminescence, 786-0 RCC cells | 1,800 tested, 56% active | shares compounds with HIF-2a inh | HIF-2a luciferase reporter luminescence, overnight | inhibition, % at 18.8 µM;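 active means mean inhibition across four replicates of at least 40 percent at the single tested concentration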
# HIF-1a cs – HIF-1a luciferase reporter signal reduction – MiaPaCa-2 cells, single concentration, counter-screen for HIF-2a inhibitor project, confirmation. shares compounds with HIF-2a inh. 1,800 tested, 72% active. inhibition, % at 18.8 µM. MiaPaCa-2 HIF-1a luciferase reporter, desferoxamine, overnight;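 active means mean inhibition of the reporter signal across four replicates at the single tested dose of 50% or more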
# A number is an active result; n = inactive; x = not tested or not shown. Only some compounds are listed: those with a hit (about 4% of all), similar ones and a draw of the others.
SMILES,KKLEB cytotox,HIF-2a inh,TWEAK Fn14 block,CF NFkB block,TROY NFkB inh,Peg3 prom inh-1,Peg3 prom inh-2,HIF-2a conf,HIF-1a cs,others
COc1ccccc1CCNC(=O)C1CCN(c2nnc(C)c3c(C)n(-c4ccc(C)cc4)nc23)CC1,n,40.1,n,n,n,89.1,77.8,n,82.5,
CCOc1ccc(Cl)cc1CNc1nnnn1C,n,n,n,n,n,n,x,x,x,
Cc1cc(C)c(C(=O)COC(=O)Cn2nc(-c3ccccc3)oc2=O)cc1C,n,n,n,n,n,n,x,x,x,
Cc1ccc(S(=O)(=O)N2CCC(C(=O)OCc3ccccc3)CC2)cc1C,n,n,n,n,n,n,x,x,x,
CN(C)c1ccc(/C=N/NC(=O)c2ccc3c(c2)OCO3)cc1,n,n,n,n,n,n,x,x,x,
c1ccc(CN2CCC(Nc3nc(-c4cccnc4)nc4ccccc34)CC2)cc1,n,41.8,n,n,n,100.5,69.7,n,78.5,
Cc1c(/C(O)=C2/C(=O)C(=O)N(Cc3cccnc3)C2c2ccccn2)cnn1-c1ccccc1 (stereo not drawn),n,67,101,n,91,66,59,52,56,
O=C(Cn1ncc(Cl)c(Cl)c1=O)N1CCN(Cc2ccccc2)CC1,-67.8,96.0,87.1,88.2,55.5,103.1,94.7,60.7,106.2,
CCOc1cc(/C=C\[N+](=O)[O-])ccc1OCC(=O)Nc1ccccc1C,n,96,n,n,n,115,91,n,106,Mdm2-MdmX confirm=100
CC(=O)n1cc(N(C(=O)CCl)c2ccc(C)cc2)c2ccccc21,-103.2,56.2,56.0,92.8,n,109.3,100.7,x,x,Mdm2-MdmX confirm=103.0
Cc1ccc(S(=O)(=O)/C=C2\NC(=O)CS2)cc1,n,n,n,n,n,n,x,x,x,
CCc1ccc(C(=O)Nc2nc3ccccc3[nH]2)cc1,-69.4,63.0,97.9,n,80.3,77.1,67.3,84.3,83.7,
CCCCn1c(CCC(=O)O)nc2cc(S(=O)(=O)N(C)C)ccc21,n,n,n,n,n,n,x,x,x,
O=C(Cn1ncc(Cl)c(Cl)c1=O)N1CCc2ccccc21,-87.8,93.7,101.2,102.8,n,107.8,99.2,98.1,106.1,
Cc1ccc(C(=O)CN2C(=O)c3ccccc3S2(=O)=O)cc1,n,87,99,n,83,81,79,87,82,
Cc1ccc(S(=O)(=O)N2CCC(C(=O)NC3CCCCC3C)CC2)cc1 (stereo not drawn),n,n,n,n,n,n,x,x,x,
COC(=O)c1cc2c(s1)-c1ccccc1OC2,n,n,n,n,n,n,x,x,x,
O=C(O)c1ccc(N=NNc2cccc([N+](=O)[O-])c2)cc1,n,n,n,n,n,n,x,x,x,
Cn1nnnc1Sc1ncnc2scc(-c3ccsc3)c12,n,66.3,71.7,n,n,95.0,96.3,48.8,100.4,Mdm2-MdmX confirm=103.0
O=C(/C=C/c1ccccc1Cl)NNC(=O)c1cccs1,n,n,n,n,n,n,x,x,x,
COc1ccc(N(CCCN2C(=O)c3cccc4cccc(c34)C2=O)C(=O)c2cccnc2)cc1,n,n,n,n,n,n,x,x,x,
Cc1ccc(-c2nc(-c3ccccn3)no2)cc1,-73.2,86.8,106.1,n,86.5,96.5,88.9,94.7,93.9,Mdm2-MdmX confirm=95.5

# Screens: PubChem, Sanford-Burnham Center for Chemical Genomics
